# Compounds with a hit are over-represented: about 12% of the library has one in this group of screens.
# BAZ2B inh: qHTS Assay for Inhibitors of BAZ2B; AlphaScreen BAZ2B-H3K14Ac peptide displacement; Potency, µM (doses to about 114 µM), for the others: top-dose activity change, negative = inhibition, actives largely listed as inhibitors; 4.4% of 360,000 active; AID 504333, 2011; note: % is set by controls: 0 for no effect and ±100 for the full control effect; nearly all actives have a fitted effect of over 60% in size
# Target sequence (Q9UIF8 whole entry, looked up): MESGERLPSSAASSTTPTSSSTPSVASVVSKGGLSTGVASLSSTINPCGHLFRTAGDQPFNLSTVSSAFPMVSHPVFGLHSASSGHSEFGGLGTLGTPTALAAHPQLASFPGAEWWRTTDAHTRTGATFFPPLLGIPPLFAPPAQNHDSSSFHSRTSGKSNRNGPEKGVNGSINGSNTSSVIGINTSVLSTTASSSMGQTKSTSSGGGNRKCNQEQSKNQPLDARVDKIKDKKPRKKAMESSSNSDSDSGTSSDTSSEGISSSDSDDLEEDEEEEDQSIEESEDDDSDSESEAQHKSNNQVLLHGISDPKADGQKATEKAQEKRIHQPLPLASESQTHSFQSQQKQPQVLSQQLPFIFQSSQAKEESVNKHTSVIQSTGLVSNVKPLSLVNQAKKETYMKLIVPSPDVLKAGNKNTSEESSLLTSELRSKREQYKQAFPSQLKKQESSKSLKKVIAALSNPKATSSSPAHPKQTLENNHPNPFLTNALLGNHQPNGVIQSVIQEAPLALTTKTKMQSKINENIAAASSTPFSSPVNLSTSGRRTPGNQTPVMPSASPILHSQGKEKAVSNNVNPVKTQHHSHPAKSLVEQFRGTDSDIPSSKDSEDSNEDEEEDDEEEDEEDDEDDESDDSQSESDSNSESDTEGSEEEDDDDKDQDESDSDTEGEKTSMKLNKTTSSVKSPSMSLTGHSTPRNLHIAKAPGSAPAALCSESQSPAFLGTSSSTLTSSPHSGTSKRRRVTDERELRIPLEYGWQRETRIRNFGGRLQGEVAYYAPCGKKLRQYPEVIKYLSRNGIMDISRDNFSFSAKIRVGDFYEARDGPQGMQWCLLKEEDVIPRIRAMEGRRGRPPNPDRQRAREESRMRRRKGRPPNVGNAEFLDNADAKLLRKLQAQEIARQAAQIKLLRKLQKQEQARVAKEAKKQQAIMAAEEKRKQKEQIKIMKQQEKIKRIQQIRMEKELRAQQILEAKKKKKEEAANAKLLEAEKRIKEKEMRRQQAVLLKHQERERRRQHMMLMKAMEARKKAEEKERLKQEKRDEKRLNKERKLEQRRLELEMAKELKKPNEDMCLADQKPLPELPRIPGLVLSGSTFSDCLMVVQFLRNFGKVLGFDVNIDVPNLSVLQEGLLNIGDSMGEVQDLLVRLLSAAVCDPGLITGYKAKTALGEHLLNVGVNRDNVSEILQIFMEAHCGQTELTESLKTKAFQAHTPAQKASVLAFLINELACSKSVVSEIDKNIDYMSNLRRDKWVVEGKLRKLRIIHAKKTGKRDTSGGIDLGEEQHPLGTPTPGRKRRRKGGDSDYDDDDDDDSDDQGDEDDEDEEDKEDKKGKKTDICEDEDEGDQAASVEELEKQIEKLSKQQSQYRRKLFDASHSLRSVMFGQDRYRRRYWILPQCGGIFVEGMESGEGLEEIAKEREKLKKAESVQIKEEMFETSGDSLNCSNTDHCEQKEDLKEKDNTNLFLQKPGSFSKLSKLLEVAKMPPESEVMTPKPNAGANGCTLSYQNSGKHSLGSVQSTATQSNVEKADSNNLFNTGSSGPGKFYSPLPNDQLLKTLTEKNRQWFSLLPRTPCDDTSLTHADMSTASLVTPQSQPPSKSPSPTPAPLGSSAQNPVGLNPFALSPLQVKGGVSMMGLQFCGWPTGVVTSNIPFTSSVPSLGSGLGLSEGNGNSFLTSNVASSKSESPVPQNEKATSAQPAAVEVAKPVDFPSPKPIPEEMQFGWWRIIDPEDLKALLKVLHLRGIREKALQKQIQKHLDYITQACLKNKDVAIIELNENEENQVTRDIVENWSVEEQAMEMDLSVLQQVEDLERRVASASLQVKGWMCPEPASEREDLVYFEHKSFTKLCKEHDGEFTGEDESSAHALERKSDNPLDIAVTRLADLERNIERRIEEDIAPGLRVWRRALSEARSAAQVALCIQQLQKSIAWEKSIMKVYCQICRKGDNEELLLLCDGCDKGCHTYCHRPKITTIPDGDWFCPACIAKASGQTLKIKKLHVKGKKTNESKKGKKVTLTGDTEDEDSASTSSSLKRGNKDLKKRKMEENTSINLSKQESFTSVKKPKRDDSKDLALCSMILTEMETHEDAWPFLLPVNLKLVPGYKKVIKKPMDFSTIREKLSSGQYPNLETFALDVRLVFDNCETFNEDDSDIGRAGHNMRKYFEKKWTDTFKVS
#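 BAZ2B (50 nM) with biotin-H3(5-23)K14Ac peptide (50 nM) in PBS pH 7.4, 0.01% Tween-20, preformed 30 min, then compound 30 min at room temperature; top concentration 110uM. AlphaScreen streptavidin donor/nickel chelate acceptor beads (10 ug/mL final), 20 min dark, signal read.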
# HP1b binding inh: HTS for Inhibitors of HP1-beta Chromodomain Interactions with Methylated Histone Tails; Chromobox protein homolog 1 (Homo sapiens), P83916; AlphaScreen HP1-beta / biotin-H3K9me3 peptide binding; Potency, µM (series often up to 114 µM), inactives show at the highest dose activity change, negative = inhibition, actives largely listed as inhibitors; 0.56% of 390,000 active; AID 540317, 2011; note: nearly all actives have a fitted effect of over 70% in size
#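 AlphaScreen: HP1-beta (50 nM) preformed 30 min with biotin-H3(1-18)K9me3 peptide (50 nM) in PBS pH 7.4, 0.01% Tween-20. Compound added for 30 min at RT, then streptavidin donor/nickel chelate acceptor beads (10 ug/mL) for 30 min.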
# G9a inh: qHTS Assay for Inhibitors of Histone Lysine Methyltransferase G9a | Histone-lysine N-methyltransferase EHMT2 (Homo sapiens), Q96KQ7 | G9a H3K9 monomethylation, AlphaScreen, 2 h | Potency, µM (doses to about 102 µM), for the others: at the top dose activity, negative = inhibition, most hits filed as inhibitors | 8.8% of 350,000 active | AID 504332, 2011; note: % is set by controls: 0 for no effect and ±100 for the full control effect; nearly all actives have a fitted effect of over 75% in size
#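 Readings reflect AlphaScreen signal from monomethyl-H3K9 antibody detection. HMT at 20 nM; substrate b-H3K9 500 nM; cofactor SAM 20 uM; 2 h RT reaction; compounds tested as titrations in qHTS with 15 min preincubation.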
# Sfp inh: qHTS Assay for Inhibitors of Bacillus subtilis Sfp phosphopantetheinyl transferase (PPTase); 4'-phosphopantetheinyl transferase ffp (Bacillus subtilis), Q9F4F7; Biochemical Sfp PPTase activity, qHTS; Potency, µM, without a hit: largest response in the series, negative = inhibition, usual class: inhibitors; 3.5% of 310,000 active;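 note: the enzyme is Sfp with the accession as filed and its product quenches rhodamine fluorescence; 0% = enzyme reaction without inhibitor and -100% = no enzyme wells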
#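 Step 1, compound plus 15 nM Sfp-PPTase, 15 min, room temperature. Step 2, add rhodamine-CoA (5 uM) and BHQ-2-YbbR (12.5 uM). Step 3, read 525/598 nm fluorescence at 0 and 30 min.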
# TDP1 block: qHTS Assay for Inhibitors of Tyrosyl-DNA Phosphodiesterase (TDP1). recombinant TDP1, AlphaScreen DNA substrate cleavage. AID 485290, 2010. 0.28% of 350,000 active. Potency, µM (titrated, usually from 130 µM), inactives show top-dose activity change, negative = inhibition, most hits filed as inhibitors. Tyrosyl-DNA phosphodiesterase 1 (Homo sapiens), Q9NUW8; note: % is set by controls: 0 for no effect and ±100 for the full control effect; nearly all actives have a fitted effect of over 40% in size
#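 Steps: enzyme plus compound, 15 min RT; add biotin/phosphotyrosine-FITC oligonucleotide (15 nM final), react 5 min; add donor/acceptor beads (10 ug/ml final), 10 min; read AlphaScreen. Tdp1 at 1 nM final.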
# JMJD2A Tudor inh: qHTS Assay for Inhibitors of JMJD2A-Tudor Domain. Lysine-specific demethylase 4A (Homo sapiens), O75164. AlphaScreen JMJD2A-Tudor / H3K4me3 peptide binding. 4.4% of 390,000 active. Potency, µM (top dose mostly 114 µM), for inactives: at the top dose activity change, negative = inhibition, most hits filed as inhibitors; note: % is set by controls: 0 for no effect and ±100 for the full control effect; nearly all actives have a fitted effect of over 50% in size
# Active calls of the source: *; i = inactive; ? = inconclusive; . = no result shown; [ ] = remark or other dose. Calls come from the whole dose curve; as a rule, active = well fitted curve in the direction sought with a large enough effect; inconclusive = small, poorly fitted or top-dose-only effect, or another doubt; inactive = no such curve, though single readings can be large; an effect the other way counts as inactive or inconclusive. Potency is the fitted concentration of half-maximal effect.
SMILES,BAZ2B inh,HP1b binding inh,G9a inh,Sfp inh,TDP1 block,JMJD2A Tudor inh
O=C(NC(NC1CCS(=O)(=O)C1)C(=O)c1cccs1)c1ccccc1 (centres undefined),-6%,28%,6%[12.7 µM],11%,0%,-15%
O=C(/C=C/c1ccco1)NCC1(c2ccccc2)CCCC1,-28%,17%,11µM*,-29%,-1%,-4%
CSc1nc(C)c(C(=O)C[n+]2ccccc2)cc1C#N,0.79µM*,12%,.,-6%,-3%,-12%
CN(C)c1ncnc2c1ncn2C1CCCO1 (centres undefined),.,-20%,.,.,.,-12%
Cc1ccccc1CS(=O)(=O)c1nnc([C@H](Cc2ccccc2)NC(=O)OC(C)(C)C)o1,29%,32%,40µM*,7.9µM*,4%,-12%
CN1CCN(CC(=O)c2cc(C(C)(C)C)c(O)c(C(C)(C)C)c2)CC1,-31%,42%,32µM*,5%,.,?
COc1ccc(-c2nc(C)c(C(C)=O)n2O)cc1,-12%,9%,-5%[12.7 µM],-9%,1%,?
O=C(c1ccccc1)c1cc2ccc(O)cc2oc1=O,11%,16%,-37%[59 µM],-26%,4%,-7%
CN(C)c1ccc(C(CNS(=O)(=O)c2ccc3ccccc3c2)N2CCOCC2)cc1 (centres undefined),50µM*,?,14%[0.501 µM],.,.,?
O=C1CN(N=Cc2ccco2)C(=O)N1,.,54%,.,.,.,-5%
C=C(C)CSc1cc(C)c(C#N)c2nc3ccccc3n12,-24%,43%,1.4µM*,32µM*,-3%,-13%
CC(=O)Nc1ccc(NC(=O)c2cccc3ccccc23)cc1,-14%,32%,8%,29%,.,?
O=C(CN1CCOCC1)NNC(=S)Nc1ccc(Cl)cc1,?,31%,40µM*,16%,3%,-13%
COc1ccc(C(=O)NN2CC(O)=C(c3nc4ccccc4n3C)C2=N)cc1OC,-8%,23%,15%,-4%,3%,4.5µM*
O=C(Nc1ccc(N2CCCC2)cc1)c1cc2ccccc2o1,25µM*,-12%,.,?,8%,?
Cc1cc2c(n1-c1ccc(C(=O)NCc3ccccc3Cl)cc1)CCCC2,-17%,27%,-2%[59 µM],.,9%,-17%
CCCCNc1ccc2c3c(cccc13)C(=O)N(CCCC)C2=O,141%,258%,323%,28µM*,.,171%
O=S(=O)(c1ccc(N=C2NN=C(c3cc(F)ccc3F)CS2)cc1)N1CCOCC1,23%,-18%,11%,-20%,8%,-32%
COc1ccc(OC)c(CN2CCN(C(=O)c3ccc(C)c(S(=O)(=O)Nc4ccccc4OC)c3)CC2)c1,.,6%,.,.,.,?
COc1ccc2[nH]c(C)c(CCNS(=O)(=O)c3cc(F)ccc3OC)c2c1,?,1%,-30%[59 µM],.,10%,?
Cc1ccc(NC(=S)NC(=O)/C=C/c2ccco2)c(O)c1,?,-32%,?,?,6%,?
C#CCOCCOCCOCCNc1nc(N2CCN(C(=O)[C@H]([C@@H](C)CC)n3cc([C@@H](N)CC(C)C)nn3)CC2)nc(N2CCN(C(=O)[C@H](CCCCN)n3cc([C@@H](N)CC(C)C)nn3)CC2)n1,?,6%,-115%[59 µM],2%,3%,56µM*
Cc1ccc(S(=O)(=O)N2CC=C(C(=O)NCc3ccc(F)cc3)CC2)cc1,5%,.,22µM*,?,.,.
COc1ccc(CCNC(=O)CSc2ccc(NC(C)=O)cc2)cc1OC,0%,13%,4%,7%,0%,-17%
CC1CCC(N2CCN(S(=O)(=O)Cc3ccccc3)CC2)CC1 (centres undefined),50µM*,71µM*,25µM*,-7%,8%,22µM*
SMILES,BAZ2B inh,HP1b binding inh,G9a inh,Sfp inh,TDP1 block,JMJD2A Tudor inh
CN(C)S(=O)(=O)c1cccc(NC(=S)Nc2cc(Cl)cc(Cl)c2)c1,1%,-11%,?,50µM*,0%,-17%
Cc1ccc(NC(=O)Nc2cccs2)c(C)c1,-32%,23%,?,.,4%,-18%
CCc1ccccc1OCC(=O)Nc1ccc(F)c(S(=O)(=O)N2CCOCC2)c1,?,25%,5%,.,6%,-1%
CN(C(=O)CSc1ncnc2ccccc12)C1CCCCC1,0%,19%,-26%,.,2%,-6%
CC(=O)OCC(=O)[C@@]1(O)CC[C@@H]2[C@H]3CCC4=CC(=O)CC[C@]4(C)[C@]3(F)[C@@H](O)C[C@@]21C,.,.,27%[21.5 µM],8%,13%[21 µM],.
Cc1onc(-c2ccccc2)c1C(=O)NCc1ccco1,8%,22%,50µM*,?,1%,-11%
O=C(Nc1nc(=S)ss1)c1c(F)cccc1F,-20%,46%,18µM*,22µM*,7%,5%
CC(=O)N1CCCc2cc(S(=O)(=O)Nc3ccc4c(c3)OCO4)ccc21,-4%,10%,50µM*,-6%,1%,-21%
CC(C)(C)c1ccc(C(=O)OCC(=O)Nc2sc3c(c2C#N)CCC3)cc1,6%,8%,-4%,-18%,0%,-7%
CCc1ccccc1NC(=O)Nc1cccs1,3%,43%,50µM*,50µM*,3%,-13%
COc1ccc(N(CC(=O)NCCSCc2ccco2)S(=O)(=O)c2ccccc2)cc1,-34%,-14%,-41%,-17%,0%,-34%
CCN(CC)CCOC(=O)c1ccc(NC(=O)c2cc3c(s2)-c2ccccc2OC3)cc1,-5%,49%,16%[59 µM],.,-8%,-19%
O=C(NNc1ccc([N+](=O)[O-])cc1)Nc1ccccc1,-27%,?,?,?,.,-30%
COc1ccccc1NS(=O)(=O)c1cccc(C(=O)N/N=C/c2ccc3c(c2)OCCO3)c1,-1%,30%,4%[59 µM],8%,7%,-4%[57.1 µM]
C=Cc1ccccn1,.,.,.,.,12%,.
O=C(Nc1ccc(Cl)cc1)[C@@H]1[C@@H]2C(=O)N(c3ccc(Cl)cc3)C(=O)[C@@H]2[C@H]2C=CC=NN21,-39%,-26%,?,45µM*,10%,?
COc1ccc(CCNC(=O)c2cnc3ccc(C)cn3c2=O)cc1OC,-1%,22%,1%[59 µM],.,0%,-2%

# Screening data: PubChem BioAssay, National Center for Advancing Translational Sciences (NCATS)
